According to the supplement of paper PMC11577813, “Eurasian spruce bark beetle detects lanierone using a highly expressed specialist odorant receptor, present in several functional sensillum types” (BMC Biology, 2024):
± gives the standard deviation of the averaged measurements.

Tested on: ipsdienol A-neuron OSN class
Assay: net action potential response of A-neuron (blank-subtracted) (spikes/s (Hz)); higher = stronger excitation
Conditions: 10 µg on filter paper; neuron: A neuron (large spike amplitude)
Experimental: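 Single sensillum recordings from antennal olfactory sensilla of live adult Ips typographus. Each compound was 10 µg in paraffin oil on filter paper, delivered as a 0.5 s puff. Net response = spikes in the first 0.5 s of response minus the 0.5 s pre-stimulus count, doubled to give Hz, with blank response subtracted. Values are for the large-spike A-neuron class of each of seven sensillum types that co-house the lanierone B-neuron; N = 1-4 sensilla, averaged.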

For `O=Cc1ccccc1` [Benzaldehyde], which “net action potential response” value is on record?
Its value is 2 ± 4.

Which “net action potential response” value does the source give for `C=CCc1ccc(OC)cc1` [Estragole] here?
Its value is 2.67 ± 1.1.

Which “net action potential response” value does the source give for `Cc1ccccc1` [Toluene] here?
The value was -1.33 ± 5.
